Compound activity as filed in PubChem BioAssay.
NS1 function inh – influenza NS1 inhibition; hit rate 0.4% among 270,000; Potency, µM (top dose mostly 46.1 µM); AID 2326; also: actives are rising curves; nearly all actives have a fitted effect of over 50% in size
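Compounds were scored for reversing the slow growth caused by influenza A NS1 in S. cerevisiae, measured by optical density at 600 nm. Assay medium contained 2% galactose at pH 6.0; NS1-free yeast of the same strain were the positive control.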
Pf growth 96h – P. falciparum growth inhibition at 96 hour, primary screen for plastid delayed-death inhibitors; Potency, µM (series often up to 28.7 µM), hits mostly inhibitors; AID 504834; P. falciparum luciferase reporter growth, 96 h; hit rate 6.9% among 320,000; active = well fitted inhibition curve with a large enough effect; inconclusive = small, poorly fitted or top-dose-only effect, or another doubt; inactive = no such curve, though single readings can be large or run the other way
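Infected RBCs, 2% Hct / 0.05% parasitemia final; luciferase-reporter P. falciparum; cpd 96 h, 37 C, 5% CO2; luciferase detection reagent; luminescence.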
SARS PLP yeast – blocks SARS-CoV papain-like protease in a yeast assay; Potency, µM (top dose mostly 32.9 µM), most hits filed as activators; S. cerevisiae expressing SARS-CoV PLpro, growth rescue; hit rate 0.19% among 330,000; also: nearly all actives have a fitted effect of over 55% in size
CHX counter – counter-screen hit for Shiga toxin inhibitors, cycloheximide. cell reporter, cycloheximide protein synthesis inhibition counterscreen. max response, %. hit rate 12% among 300,000; in the data active = max response mostly above about 13%, no sharp cut-off; inactive = mostly below about 14%; also: read at 38.3 µM for the half of the compounds with a filed dose
Pf growth 48h – inhibits P. falciparum growth in the first generation, 48 h; hit rate 5.9% among 310,000; P. falciparum luciferase growth in erythrocytes, 48 h; AID 504832; Potency, µM (doses to about 28.7 µM), hits mostly inhibitors; active = well fitted inhibition curve with a large enough effect; inconclusive = small, poorly fitted or top-dose-only effect, or another doubt; inactive = no such curve, though single readings can be large or run the other way
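A one-generation exposure of luciferase-tagged malaria parasites in RPMI 1640/Albumax erythrocyte culture, 37 C and 5% CO2. Inhibition is inferred from decreased luminescence after adding detection reagent.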
Shiga inhibitor – Shiga toxin inhibition. Vero cells, Shiga toxin protein synthesis inhibition reporter. inhibition, % at 38.7 µM. hit rate 9.2% among 290,000; in the data active = inhibition mostly above about 28%, no sharp cut-off; inactive = mostly below about 43%
Large screens that a line does not name were inactive. Rows were chosen to be rich in hits. Some 21% of all compounds tested hit in one or more screens of this group. Unless noted, calls follow the shape of the full dose curve.

CCCOc1ccccc1/C=C1\SC(N2CCCCC2)=NC1=O	Pf growth 96h inconclusive, Pf growth 48h inconclusive (no result: Shiga inhibitor)
Cc1cc(C)nc(Nc2nc3ccccc3[nH]2)n1	CHX counter 29, Shiga inhibitor 90
O=C(c1ccc2c(c1)N(Cc1ccccc1)C(=O)CS2)N1CCOCC1	Pf growth 96h 13µM
COc1ccc(S(=O)(=O)N2CCC(C(=O)NCC3CC3)CC2)cc1	Pf growth 48h 10µM
CC(=O)Nc1ccc(NCc2ccc(C)s2)cc1	Pf growth 96h inconclusive, CHX counter 21, Shiga inhibitor 50
Cn1c(=O)n(Cc2ccc(F)cc2)c(=O)c2c1nc1n2CCCN1Cc1ccccc1	Pf growth 96h 1.3µM, Pf growth 48h 2.1µM
Cc1ccccc1C(=O)N(CC(=O)Nc1sc(C)c(C)c1C(N)=O)C1CCCC1	none
CC(C)(C)c1csc(NC(=O)c2c(F)c(F)c(F)c(F)c2F)n1	none
O=C(CCc1nc2ccccc2s1)N1CCN(S(=O)(=O)c2cccs2)CC1	Pf growth 96h 13µM, Pf growth 48h inconclusive
O=C(c1cc2cc(Cl)ccc2[nH]1)N1CCN(c2ccccn2)CC1	none (no result: Shiga inhibitor)
COc1ccc(C(=O)O/N=C(/C)c2cccs2)cc1	CHX counter 34.4, Shiga inhibitor 60.8 (no result: Pf growth 48h)
Clc1ccc(-c2nc3ccncc3[nH]2)cc1	CHX counter 81.8, Pf growth 48h inconclusive, Shiga inhibitor 58.5
CC(C)CNC(=O)C1CCN(c2ccc(S(=O)(=O)N3CCOCC3)cc2[N+](=O)[O-])CC1	Pf growth 96h inconclusive, Pf growth 48h inconclusive
CCOC(=O)C1=C(c2ccccc2)NC(=S)NC1c1cc([N+](=O)[O-])ccc1OC (stereo not given)	Pf growth 48h 12µM
C[C@@H](Oc1ccccc1)c1nnn(Cc2ccccc2)c1-c1c([C@@H](C)Oc2ccccc2)nnn1Cc1ccccc1	Pf growth 96h 6.6µM, Pf growth 48h inconclusive
COc1ccc(/C=N/NC(=O)c2ccccc2Cl)cc1CSc1nc2ccccc2s1	none (no result: Pf growth 48h)
Cc1ccc(S(=O)(=O)NNC(=S)Nc2ccccc2)cc1	CHX counter 23 (no result: Pf growth 96h)
COCC(=O)Nc1nnc(COc2ccc(Cl)cc2)s1	CHX counter 20, Shiga inhibitor 73
CC1(C)C2CC=C(/C=N/NC(=S)NCCc3ccccc3)C1C2 (stereo not given)	Pf growth 96h 1.5µM, CHX counter 17, Pf growth 48h inconclusive
Cc1ccc(S(=O)(=O)Nc2ccccc2CNc2ccc(Br)cn2)cc1	Pf growth 48h 12µM
C#CCOc1coc(COC(=O)c2ccccc2)cc1=O	CHX counter 23
CCOC(=O)CCSc1nc(C)c2cc(C)ccc2n1	CHX counter 30, Shiga inhibitor 75 (no result: Pf growth 48h)
CN(C)C(CNC(=O)c1ccc(S(=O)(=O)Nc2cccc(C(F)(F)F)c2)cc1)c1ccco1 (stereo not given)	Pf growth 48h inconclusive (no result: NS1 function inh, SARS PLP yeast, CHX counter, Shiga inhibitor)
CC(C)Cc1cc(C(=O)N2CCCC(C(=O)c3cc(F)ccc3F)C2)no1 (stereo not given)	Pf growth 96h 4.7µM
C[C@@H](CN1C2=NC[C@H](C)N2C[C@H]1Cc1ccc(O)cc1)NC(=O)CCC1CCCCC1	Pf growth 96h inconclusive
CCN(CC(=O)Nc1ccc(NC(C)=O)cc1)C(=O)/C=C/c1cn(Cc2ccccc2)nc1-c1cccnc1	Pf growth 96h 10µM, Pf growth 48h inconclusive (no result: NS1 function inh, CHX counter, Shiga inhibitor)
CC1(C)CC(O)C(C)(C)N1O (stereo not given)	Pf growth 96h 13µM
Cn1c(=O)c2ncn(CC(=O)Nc3cc(C(F)(F)F)ccc3N3CCOCC3)c2n(C)c1=O	NS1 function inh inconclusive, Pf growth 96h inconclusive, Pf growth 48h inconclusive
O=S(=O)(C[C@H](O)C(Cl)(Cl)Cl)NNc1ccccc1	none (no result: Pf growth 96h, SARS PLP yeast, CHX counter, Pf growth 48h, Shiga inhibitor)
Cc1cc(NC(=O)C(C)C)ncc1NC(=O)c1ccco1	none
O=S(=O)(Oc1ccc(Cl)cc1)c1cccc2cccnc12	CHX counter 16
CN1CCN(c2ncnc3c2[nH]c2ccc(F)cc23)CC1	Pf growth 96h inconclusive, Pf growth 48h 2.9µM
O=C(COC(=O)c1c[nH]c2ccccc12)Nc1ccc([N+](=O)[O-])cc1	Pf growth 96h inconclusive (no result: NS1 function inh, CHX counter, Shiga inhibitor)
O=Cc1cn(-c2ccccc2)nc1-c1cc2ccccc2oc1=O	none (no result: Pf growth 96h)
CN(Cc1ccc(Cl)s1)C(=O)CN1C(=O)N(C)C2(CCCCC2)C1=O	none (no result: NS1 function inh, CHX counter, Shiga inhibitor)
CC(C)(C)C(=O)Cn1c(NCCCO)nc2ccccc21	Pf growth 96h 11.7µM
CCC/C(=N/NC(=O)c1ccccc1Cl)c1ccccc1	none (no result: NS1 function inh)
NC(=O)Cn1c(=O)n(C2CCCCC2)c(=O)c2c3c(sc21)CCCCC3	Pf growth 96h 2.33µM, Pf growth 48h inconclusive
CC1CCCN(C(=S)NCc2ccccc2)C1 (stereo not given)	none
CCOC(=O)C1CCN(C(=O)Nc2ccc(OC)c(OC)c2)CC1	none
O=C(NC(NC(=S)N1CCOCC1)C(Cl)(Cl)Cl)c1ccc(Cl)cc1 (stereo not given)	Pf growth 48h inconclusive
Cc1nc2ccc(NS(=O)(=O)c3c(F)cc(F)cc3Br)cc2s1	none (no result: NS1 function inh, CHX counter, Shiga inhibitor)
COCc1ccc(C(=O)N2CCCC(C(=O)c3ccc(Cl)cc3C)C2)o1 (stereo not given)	Pf growth 96h inconclusive
O=C1N(Cc2cccc(Cl)c2)C[C@@H]2C[C@@H](c3cccn3-c3nccs3)N3CCC[C@@]123	Pf growth 96h inconclusive, Pf growth 48h inconclusive
O=C(Cc1cccs1)N1CCN(S(=O)(=O)c2cc(Cl)ccc2Cl)CC1	Pf growth 48h inconclusive (no result: NS1 function inh, CHX counter, Shiga inhibitor)
CCN(C(=O)CSc1nc2cc(C(F)(F)F)ccc2n1Cc1ccccc1)C1CCS(=O)(=O)C1 (stereo not given)	Pf growth 96h 9.3µM, Pf growth 48h 10µM
Cc1ccc(-n2nnnc2-c2cnc3ccc(Cl)cc3c2-c2ccccc2)cc1	Pf growth 96h inconclusive, Pf growth 48h inconclusive
COc1cccc(C(=O)N2CCn3c2nc2ccccc23)c1	Pf growth 96h inconclusive, CHX counter 24
O=C(NC1CCCCC1)C(c1cccs1)N(CCCN1CCOCC1)C(=O)c1ccc(-c2ccccc2)[nH]1 (stereo not given)	CHX counter 18.8, Pf growth 48h 1.65µM, Shiga inhibitor 55.8
CCCCCn1c(CCNC(=O)c2cccs2)nc2ccccc21	Pf growth 48h inconclusive
O=C(c1ccc(Cl)cc1Cl)N1CCN(c2ccc(N3CCOCC3)nn2)CC1	Pf growth 48h inconclusive (no result: NS1 function inh, CHX counter, Shiga inhibitor)
COC(=O)[C@]1(CC(C)C)N[C@H](c2ccc(-c3cccc(Cl)c3)cc2)[C@@H]2C(=O)N(C)C(=O)[C@@H]21	Pf growth 96h 1.3µM, Pf growth 48h 2.6µM (no result: NS1 function inh, CHX counter, Shiga inhibitor)
O=C(Nc1ccc(N2CCCC2)cc1)c1cc2ccccc2o1	Pf growth 96h inconclusive, CHX counter 46.6, Pf growth 48h inconclusive, Shiga inhibitor 64.8
Cc1cccc(C=Nc2ccc3c4c(cccc24)CC3)c1O	SARS PLP yeast inconclusive
O=S(=O)(Nc1ccc2c(c1)OCCO2)c1cccc(F)c1	CHX counter 25
Cc1ccc(C(C(=O)NC2CCCC2)N2CCc3ccccc32)cc1 (stereo not given)	Pf growth 96h inconclusive (no result: Pf growth 48h)
CCN(CC)Cc1cc(CCNC(=O)c2ccc(Cl)cc2)ccc1O	CHX counter 17, Pf growth 48h inconclusive (no result: Pf growth 96h)
Cc1ccc(OCC(=O)NCCCNC(=O)c2cnccn2)cc1C	Pf growth 48h inconclusive
